An excerpt weighted towards active compounds, which were near 12% of everything screened.
BAZ2B inh: BAZ2B (human) inhibition | 360,000 compounds, 4.4% hits | Potency, µM (doses to about 114 µM), for inactives: top-dose activity change, negative = inhibition, hits mostly inhibitors | AlphaScreen BAZ2B-H3K14Ac peptide displacement; further: on the % scale 0 is the no-effect control and ±100 the full control effect; nearly all actives have a fitted effect of over 60% in size
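Inhibition is scored as reduced AlphaScreen emission. The BAZ2B/b-H3(5-23)K14Ac complex (50 nM each) in PBS pH 7.4, 0.01% Tween-20 meets compound (up to 110 uM) for 30 min at RT before bead addition.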
Sfp PPTase inh: inhibitors of Bacillus subtilis Sfp phosphopantetheinyl transferase | Q9F4F7 | Biochemical Sfp PPTase activity, qHTS | Potency, µM, for inactives: largest response in the series, negative = inhibition, hits mostly inhibitors | 310,000 compounds, 3.5% hits | AID 1490;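 further: the enzyme is Sfp with the accession as filed and its product quenches rhodamine fluorescence; 0% = enzyme reaction without inhibitor and -100% = no enzyme wells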
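Fluorescence-quenching assay: 15 nM Sfp-PPTase preincubated 15 min at room temperature with compound, then 5 uM rhodamine-CoA and 12.5 uM BHQ-2-labelled YbbR peptide added. Fluorescence (ex 525/em 598 nm) read at start and after 30 min; difference gives rate.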
TDP1 block: inhibitors of human tyrosyl-DNA phosphodiesterase TDP1. Q9NUW8. recombinant TDP1, AlphaScreen DNA substrate cleavage. Potency, µM (titrated, usually from 130 µM), for inactives: top-dose activity change, negative = inhibition, hits mostly inhibitors. 350,000 compounds, 0.28% hits. AID 485290; further: on the % scale 0 is the no-effect control and ±100 the full control effect; nearly all actives have a fitted effect of over 40% in size
Target sequence (Q9NUW8 whole entry, looked up): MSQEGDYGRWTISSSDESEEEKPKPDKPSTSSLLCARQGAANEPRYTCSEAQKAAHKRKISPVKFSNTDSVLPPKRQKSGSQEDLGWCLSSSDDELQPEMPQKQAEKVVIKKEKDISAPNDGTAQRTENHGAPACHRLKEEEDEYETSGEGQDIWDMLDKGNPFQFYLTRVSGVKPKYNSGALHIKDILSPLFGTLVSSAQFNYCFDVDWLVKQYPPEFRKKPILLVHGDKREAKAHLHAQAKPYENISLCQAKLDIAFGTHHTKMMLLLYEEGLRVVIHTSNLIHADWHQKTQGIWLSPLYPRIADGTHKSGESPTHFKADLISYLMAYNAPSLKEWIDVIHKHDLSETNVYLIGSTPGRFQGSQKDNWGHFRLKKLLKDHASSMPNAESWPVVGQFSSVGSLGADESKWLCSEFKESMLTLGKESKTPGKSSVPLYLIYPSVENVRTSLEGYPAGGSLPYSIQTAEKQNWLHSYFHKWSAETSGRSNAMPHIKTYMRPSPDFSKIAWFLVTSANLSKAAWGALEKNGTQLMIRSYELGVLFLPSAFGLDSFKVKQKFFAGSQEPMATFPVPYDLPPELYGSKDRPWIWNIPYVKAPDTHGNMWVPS
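AlphaScreen read-out: signal falls as enzyme removes the 3' tyrosine-FITC from a 5'-biotinylated DNA oligo (15 nM, 5 min, RT). Enzyme was E. coli-made recombinant Tdp1 at 1 nM, exposed to compound for 15 min beforehand; beads 10 ug/ml, 10 min.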
G9a inh: inhibitors of human histone lysine methyltransferase G9a; G9a H3K9 monomethylation, AlphaScreen, 2 h; 350,000 compounds, 8.8% hits; AID 504332; Potency, µM (titrated, usually from 102 µM), without a hit: at the top dose activity, negative = inhibition, most hits filed as inhibitors; Q96KQ7; further: on the % scale 0 is the no-effect control and ±100 the full control effect; nearly all actives have a fitted effect of over 75% in size
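Methyltransferase reactions run at room temperature for 2 h (20 nM enzyme, 500 nM biotin-H3K9 peptide, 20 uM SAM) after a 15 min compound preincubation; product detected by AlphaScreen beads and anti-H3K9me1 antibody.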
HP1b chromo inh: inhibitors of HP1-beta chromodomain binding to methylated histone tails | P83916 | AlphaScreen HP1-beta / biotin-H3K9me3 peptide binding | 390,000 compounds, 0.56% hits | Potency, µM (titrated, usually from 114 µM), inactives show at the highest dose activity change, negative = inhibition, actives largely listed as inhibitors; further: nearly all actives have a fitted effect of over 70% in size
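HP1-beta protein (50 nM final) preincubated 30 min at room temperature with biotinylated H3(1-18)K9me3 peptide (50 nM) in PBS pH 7.4, 0.01% Tween-20, then compound added for 30 min. AlphaScreen streptavidin donor/nickel chelate acceptor beads (10 ug/mL final), 30 min dark, luminescence read.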
JMJD2A Tudor inh: blocks the human JMJD2A Tudor domain | AlphaScreen JMJD2A-Tudor / H3K4me3 peptide binding | Potency, µM (titrated, usually from 114 µM), inactives show top-dose activity change, negative = inhibition, usual class: inhibitors | 390,000 compounds, 4.4% hits | AID 504339; further: on the % scale 0 is the no-effect control and ±100 the full control effect; nearly all actives have a fitted effect of over 50% in size
Numbers without * were called inactive; ? = inconclusive; . = no result shown; [ ] = remark or other dose. The call rests on the fitted dose curve; in most records, active means well fitted curve in the direction sought with a large enough effect; inconclusive means small, poorly fitted or top-dose-only effect, or another doubt; inactive means no such curve, though single readings can be large; an effect the other way counts as inactive or inconclusive. Potency means the concentration at half of the fitted maximal effect.

SMILES | BAZ2B inh | Sfp PPTase inh | TDP1 block | G9a inh | HP1b chromo inh | JMJD2A Tudor inh
Cc1ccnc2c1ccc1ccccc12 | 43% | 14% | . | 65% | 78% | 17%
O=C(O)c1ccccc1NN=Cc1ccccc1 | . | . | . | . | -1% | -32%
O=C(c1ccc([N+](=O)[O-])cc1[N+](=O)[O-])n1cnc2ccccc21 | -4% | 79µM* | 5% | ? | 27% | -22%
CCC1=C2CC[C@H]3C(=O)N(c4ccccc4)C(=O)[C@H]3[C@H]2[C@@]2(Cc3ccccc3)C(=NCCc3c[nH]c4ccccc34)OC(=O)N2C1=O | . | 28% | 10% | . | . | .
O=S(=O)(c1cccc(-c2n[nH]c(=S)n2-c2cccc(C(F)(F)F)c2)c1)N1CCOCC1 | . | . | . | . | 24% | ?
CC1=C(C(=O)Nc2ccc(C(=O)N3CCN(c4ccccc4F)CC3)cc2)SCCO1 | ? | 8% | 7% | -16% | 3% | ?
CC(=O)c1cc(-c2ccccc2)n(CCC(=O)NC2CCCCCCC2)c1C | 50µM* | -15% | 5% | 1%[59 µM] | -28% | -30%
O=C(O)Cn1cc(/C=N/Nc2ccc([N+](=O)[O-])cn2)c2ccccc21 | ? | ? | . | 45µM* | ? | ?
COc1ccc(/C=N/NC(=O)c2ccccc2F)cc1CN1CCN(c2ccc(F)cc2)CC1 | 50µM* | 3% | -5% | -51%[59 µM] | -18% | -25%
CC(C)Oc1ccc(CCC(=O)N/N=C/c2ccc3c(c2)OCO3)cc1 | -4% | 7% | . | 1% | -16% | -1%
Cc1ccc(/C=c2\sc3n(c2=O)CN(c2cccc(Br)c2)CN=3)o1 | ? | 20µM* | 2% | ? | -7% | ?
Cc1cc(C(=O)NP(=O)(N2CCOCC2)N2CCOCC2)c(C)n1-c1ccc(Br)cc1 | ? | 7% | 2% | 50µM* | -1% | -29%
O=C(Nc1ccncc1)c1ccc(Cl)c(S(=O)(=O)N2CCCCC2)c1 | -18% | . | 2% | -10%[0.501 µM] | 63% | -10%
CN1CCN(c2ncncc2-c2ccccc2C(F)(F)F)CC1 | . | 7% | . | 23%[0.501 µM] | . | .
CC(C)(C)N=C1NN=C(c2ccc(S(=O)(=O)N3CCCCC3)cc2)CS1 | -36% | . | -11% | 35µM* | 12% | -28%
O=[N+]([O-])c1cccc(S(=O)(=O)Nc2ccc(S(=O)(=O)Nc3nccs3)cc2)c1 | . | . | . | . | 10% | -12%
COc1cc(C(=O)NC(=S)Nc2ccc3c(c2)OCO3)cc(OC)c1OC | -9% | -18% | -4% | . | -2% | -30%
CCN(CC)c1ccc(N=Cc2c(C)[nH]c3ccccc23)cc1 | 13µM* | 50µM* | 10% | 14µM* | 32µM* | 35µM*
OC(CCCN1CCCCC1)(c1ccccc1)c1ccc(C(F)(F)F)cc1 (stereo unspecified) | . | . | . | . | 8% | -10%
O=C1OCc2ccc(NC(=O)c3ccccc3C(=O)O)cc21 | -18% | 5% | 5% | ? | 10% | -11%
O=C(Nc1nnc(-c2ccco2)o1)c1ccc(Cl)s1 | ? | 32% | 5% | 79µM* | 56% | 0%
O=C(NNC(=S)Nc1ccc(Cl)cc1)c1ccccc1 | 1% | 3% | 4% | 35µM* | 1% | -16%
O=C(C1CCCO1)N1CCN(S(=O)(=O)c2cc(F)ccc2F)CC1 (stereo unspecified) | -11% | 18% | 1% | 27% | 21% | -3%
CCCC(=O)OC(=O)CCC | . | . | 12% | . | . | .
COC(=O)Nc1ccc2ccc3c(NC(=O)OC)ccc4ccc1c2c43 | . | . | . | . | 33% | 5%
SMILES | BAZ2B inh | Sfp PPTase inh | TDP1 block | G9a inh | HP1b chromo inh | JMJD2A Tudor inh
Cc1ccc(N/C=C(\C2OC(=O)c3ccccc32)[N+](=O)[O-])c(C)c1 (stereo unspecified) | -32% | -5% | 9% | ? | ? | -21%[11.4 µM]
CCCN(C(=O)c1cccc(-n2cccc2)c1)c1c(N)n(Cc2ccccc2)c(=O)[nH]c1=O | 50µM* | . | 45µM* | 45µM* | 45µM* | 16µM*
O=C(OCC1CCCO1)c1ccc2c(c1)N(Cc1ccccc1F)C(=O)c1ccccc1S2(=O)=O (stereo unspecified) | -2% | . | 5% | -4%[59 µM] | 29% | -19%
O=C(NCc1cccc(Cl)c1)c1ccc(CS(=O)Cc2ccc(Cl)cc2)o1 (stereo unspecified) | -9% | 0% | 2% | . | 35% | -26%
CC(C)(CS(=O)(=O)[O-])NC(=O)CC[N+](C)(C)CCO | 2.8µM* | 3% | -3% | ? | 8.9µM* | 3.2µM*
C=CCC(C)(O)c1cccc(Br)c1 (stereo unspecified) | . | 15% | 6% | . | . | .
CC(=O)c1ccc(S(=O)(=O)N2CCN(c3nc(-c4ccccc4)nc4ccccc34)CC2)cc1 | . | . | 2% | . | 23% | -15%
OC(CNCc1ccc(Cl)cc1)COc1ccccc1 (stereo unspecified) | 56µM* | -25% | . | -46% | ? | 20µM*
Cc1cccc(N2CCN(c3ccc(N4C(=O)CCCC4=O)cc3[N+](=O)[O-])CC2C)c1 (stereo unspecified) | 28µM* | -8% | 3% | ? | ? | ?
CCc1ccc(-n2c(Cn3nc(C(F)(F)F)cc3C)n[nH]c2=S)cc1 | ? | -21% | 7% | ? | 26% | -14%
CC(C)(C)c1cc(C(=O)O)n[nH]1 | ? | -23% | 2% | 13µM* | -5% | 50µM*
COc1cc(/C=N/NC(=O)C(Cc2c[nH]c3ccccc23)NC(=O)OCC(C)C)cc([N+](=O)[O-])c1O (stereo unspecified) | 50µM* | 2% | 6% | ? | -30% | ?
O=S1(=O)NC[C@]23C[C@H](c4ccc(F)cc4)[C@@H](C[C@@H]21)O3 | -7% | 5% | . | -20%[59 µM] | 16% | -19%
Cc1ccc(Cn2ncc3c(N4CCN(Cc5ccc(Cl)cc5)CC4)ncnc32)cc1 | -33% | 3% | 6% | 35µM* | 19% | -22%
CCc1cccc(C)c1NC(=O)CN1C(=O)NC(C)(CCC(C)C)C1=O (stereo unspecified) | . | . | -1% | . | 8%[57 µM] | -21%
COC(=O)c1ccc(N2CCC(c3cc(-c4ccc(OC)cc4)n[nH]3)CC2)c([N+](=O)[O-])c1 | ? | ? | 10% | 16µM* | -19% | ?
O=C(Nc1cccc(-c2ccc(N3CCCCC3)nn2)c1)c1ccco1 | -26% | . | . | 50µM* | 10% | -16%
CCOC(=O)c1c(-c2ccc(OC)cc2)csc1NC(=O)CSc1nnc(C)c(=O)[nH]1 | . | 16% | 3% | 2% | 14% | -21%
C=CCc1cccc(C=Nc2cc(Br)ccc2O)c1O | ? | ? | 3% | 45µM* | 9% | ?
O=C(Nc1ccc2c(c1)C(=O)OC2)c1ccccc1Cl | 22% | 4% | -5% | 50µM* | 14% | -6%

Assay outcomes as filed in PubChem BioAssay.
